Holding throughout (assay type): functional
Assay [1] addresses Solute carrier family 2, facilitated glucose transporter member 1 (Homo sapiens) (UniProt P11166). Description: ST_JUDE_LEISH: Cytotoxicity at 2uM final concentration against transgenic Leishmania Mexicana promastigotes LmGLUT1 that are glucose transport deficient and complemented with the human glucose transporter GLUT1. Activity is measured by DNA content using SYBR green in vitro.

In assay [2] the target is Hexose transporter 1 (Plasmodium falciparum) (UniProt O97467). The experiment in a line: ST_JUDE_LEISH: Cytotoxicity at 2uM final concentration against transgenic Leishmania Mexicana promastigotes LmPfHT that are glucose transport deficient and complemented with the Plasmodium falciparum hexose transporter. Activity is measured by DNA content using SYBR green in vitro.

Assay [3] addresses Glucose transporter (Leishmania mexicana) (UniProt O61059). The experiment in a line: ST_JUDE_LEISH: Cytotoxicity at 2uM final concentration against transgenic Leishmania Mexicana promastigotes LmGT2 that are glucose transport deficient and complemented with the L. Mexicana glucose transporter 2. Activity is measured by DNA content using SYBR green in vitro.

Chain of Solute carrier family 2, facilitated glucose transporter member 1 (Homo sapiens) (P11166 whole entry): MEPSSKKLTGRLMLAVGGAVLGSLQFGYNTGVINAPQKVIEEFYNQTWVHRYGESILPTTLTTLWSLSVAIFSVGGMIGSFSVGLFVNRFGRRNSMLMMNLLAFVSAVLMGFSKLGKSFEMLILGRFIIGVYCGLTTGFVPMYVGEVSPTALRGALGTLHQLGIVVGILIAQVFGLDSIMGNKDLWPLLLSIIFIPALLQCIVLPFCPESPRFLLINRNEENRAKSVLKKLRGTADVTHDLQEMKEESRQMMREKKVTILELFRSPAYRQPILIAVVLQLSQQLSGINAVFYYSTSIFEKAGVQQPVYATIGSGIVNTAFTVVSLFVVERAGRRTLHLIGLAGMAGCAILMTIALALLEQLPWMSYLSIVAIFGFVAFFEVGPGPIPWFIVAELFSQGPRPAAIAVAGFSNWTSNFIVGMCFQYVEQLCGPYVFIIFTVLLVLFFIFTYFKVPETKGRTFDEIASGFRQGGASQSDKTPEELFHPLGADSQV

Consider `O=C(/C=C/c1ccc(Cl)c(Cl)c1)N1CCN(C(=O)Nc2cccc(C(F)(F)F)c2)CC1`, for which the inhibition – broadly, the change of the read-out against control, counted positive when it falls – in assay [1] worked out at 5.23%; in assay [2], 4.67%; in assay [3], 2.79%.
Consider `CCN1CCCC1CN(Cc1ccc(-c2ccc(C(F)(F)F)cc2)cc1)C(=O)Cn1c(CCc2cccc(F)c2F)nc(=O)c2ccccc21` (stereo not given), for which the results for the inhibition in assay [1], in assay [2] and in assay [3] were 1.13%, 2.82% and 1.11%, respectively.
Consider `COc1ccc(-c2cccc(NC(=O)c3ccccc3)c2)cc1CN1CCCN(C)CC1`, for which the inhibition in assay [1] was -2.02%; in assay [2] it was -2.26%; in assay [3], 2.04%.
The corresponding values for `COc1cc2ccccc2cc1CNCCCCCCNCc1cc2ccccc2cc1OC` are 5.18%, 6.05% and 5.15%.
In the same order, the values of `C[C@H](Cc1ccc(OCCNC[C@H](O)c2cccc(Cl)c2)cc1)NC[C@H](O)c1ccc(Cl)c(Cl)c1` are 2.67%, 1.89% and 3.19%.
The corresponding values for `COc1ccc2c(N/N=C/c3ccccc3[N+](=O)[O-])cc(C)nc2c1` are 3.18%, 2.75% and 2.99%.
For `CC(C)Cc1ccc(N2CCN(CCCCNC(=O)c3ccc(NC(=O)c4ccc(Cl)c(Cl)c4)cc3)CC2)cc1`, the values for the inhibition in assay [1], in assay [2] and in assay [3] were 1.28%, 1.46% and 0.21%, respectively.
On to `c1ccc(CN2CCC(NCc3ccccc3-c3cccc(CNCc4ccc5c(c4)OCO5)c3)CC2)cc1`, for which the inhibition was -2.53% in assay [1], -0.36% in assay [2] and 0.7% in assay [3].
Regarding `ON=C1CCc2cc(-c3nc(-c4ccc(OCCN5CCCCC5)cc4)[nH]c3-c3ccncc3)ccc21`, the inhibition in assay [1] is -1.78%; in assay [2] it was -1.49%; in assay [3], -1.7%.
In the same order, the values of `CN1CCN(c2ccc(-c3cc(-c4cc(F)c(F)c(F)c4)cnc3N)cc2)CC1` are 4.36%, 1.8% and 0.2%.
In the same order, the values of `O=C(CCCCCNC(=O)c1ccc(O)c(-c2cccc(C(F)(F)F)c2)c1)NCCN1CCCCC1` are 5.39%, 4.36% and 0.5%.
In the same order, the values of `CN1CCCC(CN2CCN(Cc3ccc(-c4ccc(-c5nc6cc(F)ccc6[nH]5)s4)cc3)CC2)C1` (stereo not given) are 5.94%, 5.97% and 4.47%.
In the case of `O=C(Cc1cccc2ccccc12)N1CCc2cc3nccc(N4CCN5CCC[C@H]5C4)c3cc21`, the inhibition in assay [1] was found to be 8.63%; in assay [2], 7.78%; in assay [3] it was 10%.
In the same order, the values of `O=C(N[C@@H](CC1CCCCC1)C(=O)NC1CCCc2ccccc21)c1ccc(O)c(-c2cccc(C(F)(F)F)c2)c1` (stereo not given in full) are 4.07%, 1.73% and 2.66%.
Regarding `O=C(/C=C/c1ccc(C(F)(F)F)cc1)NCCCCCN1CCN(C(=O)Nc2ccc(F)c(Cl)c2)CC1`, the inhibition in assay [1] was 3.33%; in assay [2] it was 2.52%; in assay [3] it was 0.69%.
For `CCCCCCN1CCCN(Cc2ccc(C(=O)Nc3ccc(CC)cc3)cc2)CC1`, the inhibition was 11.4% in assay [1], 10.9% in assay [2] and 10.6% in assay [3].
The corresponding values for `CCN(CC)CCN(Cc1ccc(-c2ccc(C(F)(F)F)cc2)nc1)C(=O)Cn1cc(Cc2cnn(C)c2)c(=O)n2nc(-c3ccccc3)cc12` are 2.39%, 3.48% and 0.44%.
In the same order, the values of `COc1cc(NC(=O)c2sc(-c3ccc(Cl)cc3)cc2NC(=O)c2ccncc2)ccc1OCCN1CCCC1` are 7.57%, 3.54% and 0.97%.
Regarding `c1ccc(CN2CCC(NCc3ccc(-c4ccc(CNCc5cccnc5)cn4)cc3)CC2)cc1`, the inhibition in assay [1] worked out at 3.27%; in assay [2], 2.84%; in assay [3], 3.77%.
The corresponding values for `CC1CCCCN1Cc1cccc(-c2c[nH]c3nc(NC4CCCC4)ncc23)c1` (stereo not given) are 10.8%, 6.53% and 6.08%.
With `CCCCCCNC(=O)c1nn(CCN2CCC(N3CCCC3)CC2)cc1-c1ccc(Cl)c(Cl)c1`, the inhibition in assay [1] is 0.97%; in assay [2], 1.84%; in assay [3], 1.8%.
The corresponding values for `O=C(NCCCCCCNCc1ccc(-c2ccccc2)cc1)Nc1ccc(Cl)c(Cl)c1` are 1.38%, 0.96% and 2.28%.
Take `COc1cc(C(=O)N2CCOC(CCN3CCC4c5ccccc5CC43)(c3ccc(Cl)c(Cl)c3)C2)cc(OC)c1OC` (stereo not given): the values for the inhibition in assay [1], in assay [2] and in assay [3] were 3.86%, -2.68% and 9.19%, respectively.
The corresponding values for `Cc1cc(OCCCN2CCC(NS(=O)(=O)c3cc(Br)c(Cl)s3)CC2)c2ccccc2n1` are -1.11%, -0.46% and -0.25%.
Consider `O=C(NCCN1CCCC1)c1ccc(-c2cccc(-c3nc4cc(F)ccc4[nH]3)c2)cc1`, for which the inhibition in assay [1] is -0.16%; in assay [2] it was 0%; in assay [3], -0.53%.
As to `CN(CCCCNC(=O)c1cc2ccccc2[nH]1)C1CC2(CCN(C(=O)OC(C)(C)C)CC2)c2ccccc21` (stereo not given), the values for the inhibition in assay [1], in assay [2] and in assay [3] were -1.12%, -1.35% and -1.2%, respectively.
The corresponding values for `COc1ccc(-c2nonc2NC(=O)c2cccc(Cl)c2)cc1OC` are 4.3%, 1.03% and 1.34%.
For `COc1ccc2ncc(C#N)c(CCN3CCC(NCc4ccc5c(c4)OCCO5)CC3)c2c1`, the values for the inhibition in assay [1], in assay [2] and in assay [3] were 48.5%, 64.6% and 83.2%, respectively.
Regarding `CCN1CCC(N(Cc2ccc(-c3ccc(Cl)cc3)cc2)C(=O)Cn2c(CCc3cccc(F)c3F)cc(=O)c3ccccc32)CC1`, the inhibition in assay [1] amounted to 9.18%; in assay [2], 5.52%; in assay [3], 7.94%.
In the same order, the values of `O=C(CCNc1ccnc(NCCc2ccc(F)cc2)n1)Nc1ccccc1` are 3.86%, 4.56% and 3.24%.
On to `CC(C)c1ccc(CN2CCC(CNC(=O)c3cc(-c4cccc(C(F)(F)F)c4)cs3)C2)cc1` (stereo not given), for which the inhibition in assay [1] is 1.18%; in assay [2] it was 1.74%; in assay [3] it was 3.79%.
As to `O=C(CSc1nc(-c2ccccc2Cl)ns1)Nc1ccc2c(c1)OCO2`, the inhibition in assay [1] is -0.52%; in assay [2], -0.45%; in assay [3] it was -1.67%.
On to `CCCCc1cc(NCc2ccncc2)nc(Nc2ccccc2)n1`, for which the figures for the inhibition in assay [1], in assay [2] and in assay [3] were 13.6%, 6.01% and 4.07%, respectively.
Turning to `COc1ccc2nccc([C@@H](O)CN3CCC(NCc4ccc5cccc(O)c5n4)CC3)c2c1`, the inhibition in assay [1] was found to be 7.73%; in assay [2], 7.94%; in assay [3], 3.46%.
The corresponding values for `Cc1nc(NCCc2c[nH]cn2)cc(NCc2ccccc2)n1` are 3.83%, 3.44% and 3.61%.

Values taken from ChEMBL document CHEMBL3433997, “St. Jude Leishmania screening dataset” (2016).
